From PubChem BioAssay AID2284116 (EPA ToxCast)
The source made the active and inactive calls. The calls were made as follows: active = hit-call score of the fitted dose curve at least 0.9, where 1 is the maximum; inactive = score below 0.9.

The compounds below were run against human Matrix Metallopeptidase 9 (MMP9), MMP9 (gene 4318) (UniProt P14780) (assay: ERF_FR_ENZ_hMMP9: Eurofins (ERF) Enzymatic LeadHunter Assay for human Matrix Metallopeptidase 9 (MMP9)).
Method: ERF_FR_ENZ_hMMP9 is a biochemical, single-readout assay that uses extracted gene-proteins in a cell-free assay. Measurements were taken 1.5 hour after chemical dosing in a 96-well plate. See MMP9 Human Matrix Metallopeptidase Enzymatic Assay, Cerep.ERF_FR_ENZ_hMMP9 is an assay component calculated from the ERF_FR_ENZ_hMMP9 assay. It is designed to measure enzyme activity using a type of enzyme reporter as detected by fluorescence intensity with fluorimetry technology.Data from the assay component ERF_FR_ENZ_hMMP9 was analyzed at the assay endpoint, ERF_FR_ENZ_hMMP9, in the positive analysis fitting direction relative to DMSO as the negative control and baseline of activity. Using a type of enzyme reporter, loss-of-signal activity can be used to understand changes in enzymatic activity as they relate to gene MMP9. To generalize the intended target to other relatable targets, this assay endpoint is annotated to the protease intended target family, where the subfamily is matrix metallopeptidase.
[…] are incubated for 60 minutes at room tempreature with Mca-PLGL-Dap(Dnp)-AR-NH2 (7.5 uM) as sunstrate and […] as control inhibitor. Test Sample Requirements: Minimum for 1) Screen: 60 ul of 10 mM stock -OR- 1 mg (pre-weighed) for 10 uM final testing. 2) Dose Response: 90 ul of 10 mM stock -OR- 1 mg (pre-weighed) for a top concentration at 10 uM.

Sequence of human Matrix Metallopeptidase 9 (MMP9), MMP9 (gene 4318) (P14780 whole entry, looked up): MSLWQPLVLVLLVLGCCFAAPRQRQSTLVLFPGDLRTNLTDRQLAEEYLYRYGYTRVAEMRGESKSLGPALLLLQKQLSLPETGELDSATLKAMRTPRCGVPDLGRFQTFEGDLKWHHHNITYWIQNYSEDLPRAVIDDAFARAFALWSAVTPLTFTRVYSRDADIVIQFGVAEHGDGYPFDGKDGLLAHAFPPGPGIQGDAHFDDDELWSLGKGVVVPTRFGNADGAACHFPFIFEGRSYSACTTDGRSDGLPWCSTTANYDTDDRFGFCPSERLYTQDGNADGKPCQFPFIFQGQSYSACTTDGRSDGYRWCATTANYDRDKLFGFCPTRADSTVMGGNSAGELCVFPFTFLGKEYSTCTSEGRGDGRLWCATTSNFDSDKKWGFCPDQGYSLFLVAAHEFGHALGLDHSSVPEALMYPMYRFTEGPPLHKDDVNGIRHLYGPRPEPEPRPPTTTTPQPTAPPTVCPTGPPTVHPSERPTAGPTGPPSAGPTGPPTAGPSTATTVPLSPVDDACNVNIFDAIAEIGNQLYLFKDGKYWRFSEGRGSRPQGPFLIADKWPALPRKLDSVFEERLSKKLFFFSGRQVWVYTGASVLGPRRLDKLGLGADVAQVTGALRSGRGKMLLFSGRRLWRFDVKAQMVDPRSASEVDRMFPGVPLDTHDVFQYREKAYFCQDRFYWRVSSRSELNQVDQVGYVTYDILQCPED

Compound | outcome
O=C(/C=C/c1ccc(O)cc1)CC(=O)/C=C/c1ccc(O)cc1 | inactive
